# Measured values: ChEMBL document CHEMBL4649986, “Chemical probes and inhibitors of bromodomains outside the BET family” (Medchemcomm, 2016)
# Assays:
# [1] = target: Bromodomain-containing protein 4 (Homo sapiens) (UniProt O60885); settings: Compound concentration 10.0 uM, Protein concentration 2.0 uM
# [2] = target: T1, Transcription intermediary factor 1-alpha (Homo sapiens) (UniProt O15164); settings: Compound concentration 10.0 uM, Protein concentration 2.0 uM
# T1 sequence (whole entry): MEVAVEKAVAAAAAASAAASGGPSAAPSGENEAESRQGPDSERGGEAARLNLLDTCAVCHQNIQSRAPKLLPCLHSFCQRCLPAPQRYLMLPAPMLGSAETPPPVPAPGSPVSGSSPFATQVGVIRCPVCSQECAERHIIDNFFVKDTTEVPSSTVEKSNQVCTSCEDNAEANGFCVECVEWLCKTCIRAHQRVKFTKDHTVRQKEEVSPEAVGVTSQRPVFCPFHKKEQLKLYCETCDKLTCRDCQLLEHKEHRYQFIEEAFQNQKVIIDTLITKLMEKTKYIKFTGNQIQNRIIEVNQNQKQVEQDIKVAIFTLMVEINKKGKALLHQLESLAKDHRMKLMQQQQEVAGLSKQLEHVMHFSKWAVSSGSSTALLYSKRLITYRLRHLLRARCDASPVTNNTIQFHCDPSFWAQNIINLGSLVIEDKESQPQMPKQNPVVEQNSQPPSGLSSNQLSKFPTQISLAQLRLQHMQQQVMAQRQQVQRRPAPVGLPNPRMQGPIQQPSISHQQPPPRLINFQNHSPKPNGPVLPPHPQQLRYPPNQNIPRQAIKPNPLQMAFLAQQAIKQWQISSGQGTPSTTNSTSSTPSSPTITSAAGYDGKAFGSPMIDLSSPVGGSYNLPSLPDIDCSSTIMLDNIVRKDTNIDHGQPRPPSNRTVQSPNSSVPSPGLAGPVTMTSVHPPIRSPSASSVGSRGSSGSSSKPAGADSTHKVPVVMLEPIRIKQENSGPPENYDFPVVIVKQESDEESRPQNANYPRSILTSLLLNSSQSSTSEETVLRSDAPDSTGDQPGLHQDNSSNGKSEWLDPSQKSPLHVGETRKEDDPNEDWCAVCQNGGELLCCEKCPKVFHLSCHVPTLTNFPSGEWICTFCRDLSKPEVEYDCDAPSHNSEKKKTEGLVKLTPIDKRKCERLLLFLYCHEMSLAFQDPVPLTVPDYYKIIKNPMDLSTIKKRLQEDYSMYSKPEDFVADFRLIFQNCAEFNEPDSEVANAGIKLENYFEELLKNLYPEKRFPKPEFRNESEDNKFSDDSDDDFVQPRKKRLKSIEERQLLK
smiles,measurement,setting,value
CCCS(=O)(=O)c1nc(NC2CC2)cc(-c2ccc3c(ccn3C3CC(C)(C)NC(C)(C)C3)c2)n1,ΔTm,[1],0.53 °C
same,ΔTm,[2],0.33 °C
